Among all 75,000 compounds or so, about 5,700 (7.6%) were called active. Roughly 7% stayed inconclusive and do not appear here. The sample holds actives, similar compounds and a random draw of the others, so the mix is not that of the screen. Unmarked numbers belong to inactive results. Calls come from the whole dose curve; as a rule, active = well fitted inhibition curve with a large enough effect; inconclusive = small, poorly fitted or top-dose-only effect; inactive = no such curve, though single readings can be large or run the other way.
Each compound was assayed against 3-hydroxyacyl-CoA dehydrogenase type-2 (Homo sapiens) (UniProt Q99714) (assay: qHTS Assay for Inhibitors of HSD17B4, hydroxysteroid (17-beta) dehydrogenase 4). Conditions: recombinant HSD17B10, NADH fluorescence kinetic; series mostly up to 57.1 µM; activity change, negative = inhibition: at the top concentration.
Text: Assay Overview: NIH Molecular Libraries Screening Centers Network [MLSCN] NIH Chemical Genomics Center [NCGC] Structural Genomics Consortium [SGC] Grant number: None HADH2: Hydroxyacyl-Coenzyme A dehydrogenase, type II, was supplied by researchers at the Structural Genomics Consortium, Oxford University lab (PI Udo Oppermann). The mitochondrial enzyme 17-hydroxysteroid dehydrogenase type 10 (HSD17-10) previously classified as type II hydroxyacyl-CoA dehydrogenase (HADH2) catalyzes the NAD+ dependent oxidation of a variety of substrates including acyl-CoAs, androgens and neurosteroids as well as bile acids(Shafqat N, Marschall HU, Filling C, et al. Biochemical Journal. 2003;376(Pt 1):49-60). […] The enzyme was produced by E.coli fermentation as His-tagged recombinant for the purpose of X-ray structure determination, and had been mass-spectrometry characterized. Inhibition of HADH2 activity was screened by utilizing beta-hydroxybutyryl coenzyme A as an electron donor and NAD+ as an electron acceptor/cofactor. An increase in the fluorescence intensity due to conversion of NAD+ to NADH was used to measure the enzyme activity.
Assay Protocol: Buffer: 100 mM Tris-HCl pH 9.0, containing 0.01 % Tween-20. Reagents/Controls: Buffer in columns 3 and 4 as negative control (no enzyme). Substrate/cofactor solution: 1 mM NAD+ and 90 uM beta-hydroxybutyryl coenzyme A (Sigma-Aldrich, St. Louis, MO) final concentrations dispensed throughout the plate. Enzyme: 20 nM HADH2 final concentration in columns 1, 2, 5-48. Column 1 is neutral (100% activity). Column 2 contained titration of apomorphine (Sigma-Aldrich, A 4393, PubChem CID 2215, top concentration 500 uM, then 1:2 dilution in duplicate) Assay Steps: Three uL of enzyme were dispensed to 1536-well Greiner black solid bottom plates. Compounds and controls (23 nL) were transferred via Kalypsys PinTool. The plates were incubated for 15 min at room temperature, and then 1 uL of substrate/cofactor solution was added to start the reaction. The plates were immediately transferred to and read every 30 seconds for 4 min on ViewLux High-throughput CCD imager (Perkin-Elmer) using 360 nm excitation and 450 nm emission fluorescence protocol. The fluorescence intensity difference between the last and the first time points was used to compute reaction progress.
For Cc1nc2cnc(N3CCN(C)CC3)nc2n(C[C@H]2CCCO2)c1=O, the Potency was 31.6 µM (active).
For O=C(Nc1ccncc1)c1c(F)cccc1F, the “activity change, negative = inhibition” value was -13.7%.
COc1ccc(N)c(C)c1 was tested, and the “activity change, negative = inhibition” value was -1.56%.
For C=CCOC(=O)COCCC(C)C, the “activity change, negative = inhibition” value was 4.39%.
For Cc1cc(C(F)(F)F)nn1-c1nc(-c2ccco2)cc(C(F)(F)F)n1, the Potency was 31.6 µM (active).
C[N+](C)(C)CCCCCNCC12CC3CC(CC(C3)C1)C2 was tested, and the “activity change, negative = inhibition” value was 3.87%.
Cc1cc(C(=O)OCC(=O)c2c(N)n(C)c(=O)n(C)c2=O)c(C)o1 was tested, and the “activity change, negative = inhibition” value was 7.96%.
In the case of CCCOc1cccc(C(=O)Nc2nnn(CCC)n2)c1, the “activity change, negative = inhibition” value is reported as 11.2%.
Cc1ccc(Cn2ccc(NC(=O)c3cc(C(C)C)on3)n2)cc1 was tested, and the “activity change, negative = inhibition” value was -3.93%.
Cn1cccc1Cc1nnc(SCC(=O)NCCc2ccccc2)n1-c1ccc(F)cc1 was tested, and the “activity change, negative = inhibition” value was 3.88%.
With Cc1ccc2[nH]c(=O)c(COC(=O)c3ccccn3)cc2c1 the Potency was “inactive”.
In the case of CC(=O)Nc1nc(C)c(Cc2ccccc2)c(=O)[nH]1, the “activity change, negative = inhibition” value is reported as 7.09%.
In the case of CC(=O)C1C(c2ccc(Cl)cc2)NC(=O)NC1(O)C(F)(F)F (stereo not given), the “activity change, negative = inhibition” value is reported as 0.683%.
For Cc1ccc2nc(-c3ccccc3)cc(C(=O)O)c2c1, the “activity change, negative = inhibition” value was -22.3%.
In the case of CC[C@@H]1Cc2cc(O)ccc2C2=C1c1ccc(O)cc1C[C@H]2CC, the Potency is reported as 25.1 µM (active).
With Cn1c(N)c(C(=O)COC(=O)c2cc(C(F)(F)F)nc3c(C(F)(F)F)cccc23)c(=O)n(C)c1=O the “activity change, negative = inhibition” value was 8.09%.
In the case of C=C(C)C1CC=C(CO)CC1 (stereo not given), the “activity change, negative = inhibition” value is reported as 2.12%.
For CC1Cn2c(nnc2-c2cccs2)S1 (stereo not given), the “activity change, negative = inhibition” value was -1.46%.
Work on c1ccc(CSCCc2ccncc2)cc1 yielded an activity change, negative = inhibition of 1.7% [at 11.4 µM].
With CCOC(=O)CSc1nnc(CNc2ccc(F)cc2)o1 the “activity change, negative = inhibition” value was -11.8%.
CCn1c(=N)c(S(=O)(=O)c2ccc(F)cc2)cc2c(=O)n3ccccc3nc21 was tested, and the “activity change, negative = inhibition” value was -17.6%.
With COC(=O)[C@@H]1C[C@@]2(O)[C@H](O)[C@H](O)[C@H](O)C[C@H]2N1Cc1ccc(C)s1 the “activity change, negative = inhibition” value was 3.78%.
With Cc1ccccc1NC(=O)NCc1ccco1 the “activity change, negative = inhibition” value was -0.0132%.
With CC(C)C1N=C2c3ccccc3N=C(SCC(=O)c3ccc(O)c(O)c3)N2C1=O (stereo not given) the “activity change, negative = inhibition” value was 14.8%.
In the case of O=C(Nc1cccc(NC(=O)N2CCN(c3ccccc3)CC2)c1)N1CCN(c2ccccc2)CC1, the “activity change, negative = inhibition” value is reported as -8.85%.
Cc1ccccc1C(=O)NCCN=C1NS(=O)(=O)c2ccccc21 was tested, and the “activity change, negative = inhibition” value was -2.36%.
With CCOc1ccc(N2C(=O)CC(N(O)c3ccccc3)C2=O)cc1 (stereo not given) the “activity change, negative = inhibition” value was 7.88%.
For CCC1CCCCN1CCNS(=O)(=O)c1ccc2c(c1)CCN2C(C)=O (stereo not given), the “activity change, negative = inhibition” value was 7.62%.
In the case of COc1cccc(OCCOc2cccc(/C=N/n3cnnc3)c2)c1, the “activity change, negative = inhibition” value is reported as -0.34%.
With CCOC(=O)N1CCC(NC(=O)Cc2cn(C)c3ccccc23)CC1 the “activity change, negative = inhibition” value was -6.92%.
For Cc1ccc(S(=O)(=O)C(C#N)c2nc3ccccc3nc2N2CCCC2)cc1C (stereo not given), the Potency was 31.6 µM (active).
CN1CCc2c(sc3c2c(NCc2ccco2)nc2nnnn23)C1 was tested, and the Potency was 31.6 µM (active).
With COc1cc(C2C(C(=O)c3ccc(C)o3)=C(O)C(=O)N2Cc2cccnc2)ccc1O (stereo not given) the “activity change, negative = inhibition” value was -28.4%.
N#Cc1nc(COc2ccc(-c3ccccc3)cc2)oc1NCc1cccnc1 was tested, and the “activity change, negative = inhibition” value was -5.22%.
In the case of Cn1cc(-c2nc3cnc(N4CCNCC4)nc3n(CCC#N)c2=O)c2ccccc21, the “activity change, negative = inhibition” value is reported as -6.12%.
In the case of CC1=C(C(=O)Nc2ccc(Cl)cc2)C(c2ccco2)NC(=O)N1 (stereo not given), the “activity change, negative = inhibition” value is reported as -1.26%.
For CCOc1ccc(C(=O)N(Cc2ccc(N(C)C)cc2)C2CCS(=O)(=O)C2)cc1 (stereo not given), the “activity change, negative = inhibition” value was 9.23%.
For CC1O[C@@H](Oc2c(-c3ccc(O)c(O)c3)oc3cc(O)cc(O)c3c2=O)C(O)C(O)C1O (stereo not given in full), the “activity change, negative = inhibition” value was -7.59%.
With c1cncc(CNc2ccnc(-c3ccc4c(c3)OCO4)n2)c1 the Potency was 20 µM (active).
For CCOc1ccc2nc(NC(=O)CSc3nc4c(c(=O)n(C)c(=O)n4C)n3CC)sc2c1, the “activity change, negative = inhibition” value was -2.72%.
For Cc1cccc(OCc2nnc(SCc3nc4cc(C(F)(F)F)ccc4c(=O)[nH]3)o2)c1, the Potency was 31.6 µM (active).
In the case of COc1cc(-c2nnc(Cn3cc(C(F)(F)F)ccc3=O)o2)cc(OC)c1OC, the “activity change, negative = inhibition” value is reported as -1.71%.
COc1ccc(CCn2c(-c3ccco3)nc3nc4ccccc4nc32)cc1OC was tested, and the “activity change, negative = inhibition” value was -12.8%.
In the case of O=C(c1ccco1)N1CCN=C1SCc1cccc(Cl)c1, the “activity change, negative = inhibition” value is reported as 9.16%.
For CCCOC(=O)c1[nH]c2c(c1C)C(=O)CC(c1cc(OC)c(OC)c(OC)c1)C2 (stereo not given), the “activity change, negative = inhibition” value was 7.46%.
For Cc1ccc(C)n1C(Cc1ccccc1)C(=O)O (stereo not given), the Potency was 10 µM (active).
In the case of Cc1cc(=O)oc(C)c1C(=O)Nc1cnc2ccccc2c1, the “activity change, negative = inhibition” value is reported as -0.842%.
CC1C(c2ccccc2)=[N+]([O-])C2(CCCC2)N1O (stereo not given) was tested, and the “activity change, negative = inhibition” value was -1.86%.
CCc1ccc(N(CC)c2ncnc3nc[nH]c23)cc1 was tested, and the “activity change, negative = inhibition” value was 5.77%.
For CCOC(=O)C1=C(O)CSC1=Nc1cccc(Cl)c1, the “activity change, negative = inhibition” value was 5.61%.
With Cn1c(=O)c(-c2ccccc2)nc2cnc(N3CCNCC3)nc21 the Potency was 25.1 µM (active).
With CN(c1nc2ccccc2n2c(-c3ccco3)nnc12)S(=O)(=O)c1ccccc1 the Potency was 1 µM (active).
For Cc1nc2cnc(N3CCNCC3)nc2n(Cc2ccc(F)cc2)c1=O, the Potency was 25.1 µM (active).
CCOC(=O)C1CCN(C(=O)c2oc3ccc(S(=O)(=O)N4CCCCCC4)cc3c2C)CC1 was tested, and the “activity change, negative = inhibition” value was -7.28%.
In the case of O=c1c(-c2cccs2)nc2cnc(Oc3ccccc3)nc2n1-c1ccccc1, the Potency is reported as 25.1 µM (active).

Reference: PubChem BioAssay AID893 (National Center for Advancing Translational Sciences (NCATS), 2007)
% is set by controls: 0 for no effect and ±100 for the full control effect; potency is the fitted concentration of half-maximal effect.
Note: nearly all actives have a fitted effect of over 70% in size.
